Only a selection was taken, and hits are over-represented in it overall.
KDM5B inh = inhibitors of human KDM5B histone demethylase | Q9UGL1 | KDM5B demethylase, FDH-coupled NADH fluorescence (FDH is formaldehyde dehydrogenase) | Potency, µM (highest dose often 57.7 µM), hits mostly inhibitors | 2.6% of 220,000 active | AID 1347165; active means well fitted inhibition curve with a large enough effect; further: 0% is about no effect; nearly all actives have a fitted effect of over 70% in size
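Inhibition is measured as reduced NADH fluorescence generation from FDH coupling to formaldehyde release. Truncated KDM5BΔAP at 200 nM final acts on H3K4me3 peptide (12.5 µM in substrate mix) in pH 7.5 HEPES buffer with Tween-20, 30 min, room temperature.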
The depositor's hits bear a star; i = inactive. Potency means the concentration at half of the fitted maximal effect.

SMILES | KDM5B inh
Cc1ncsc1C(=O)NCc1cccs1 | i
COc1cccc(CN2CCC3(CC2)COc2ccccc2CN3)c1 | i
Cc1nnc([C@@H]2CC(F)(F)CN2C(=O)c2ccoc2C)o1 | i
COc1ccc(-c2nc(C)nc3c2CCN(C(=O)c2ccc(C)cc2)CC3)cc1 | i
CN(C)C[C@@H]1CN(C)C[C@H]1NS(=O)(=O)c1ccc2c(c1)CCCC2 | i
CN(C)c1cccc(C(=O)NC2CCN(c3cnn(C)c(=O)c3)CC2)c1 | 25.1µM*
Cc1ccc(CN(C)C(=O)NC(c2ccc3c(c2)OCCCO3)C(C)C)c(C)c1 (stereo not drawn) | i
O=C(c1ccc(OC2CCN(C(=O)c3ccsc3)CC2)nc1)N1CCOCC1 | i
CCOC(=O)C1CCN(C(=O)c2cn(-c3ccccc3)nc2-c2ccc(Br)cc2)CC1 | i
COC(=O)C1=C(C(=O)OC)SC(=C(Cl)C(=S)Nc2ccccc2)S1 | i
O=C(NCCCN1CCOCC1)c1cccnc1N1CC2CC(C1)[C@H]1CCCC(=O)N1C2 (stereo partly drawn) | 28.2µM*
CC(C)CNC(=O)CSc1nc(-c2ccccc2)[nH]c1S(=O)(=O)c1ccccc1 | i
C/C=C/C=C/C(=O)NC1CCCc2ccccc21 (stereo not drawn) | i
COc1ccccc1CC(=O)NC1CCN(C(=O)c2cc3c(=O)[nH]c(C)cn3n2)CC1 | i
COc1cccc(C(=O)NCC2CCCN(Cc3ccc(C)cc3)C2)c1OC (stereo not drawn) | i
O=C1CCN(Cc2cccc(F)c2)CCOCCN1 | i
Cc1nc2cc(C(=O)N3CCC4(CC3)c3nc[nH]c3CCN4C)ccc2s1 | i
Cn1cccc1C(=O)NCC1Cn2cccc2C(=O)N1Cc1ccccc1 (stereo not drawn) | i
Cc1nc2c(c(=O)[nH]1)C(c1ccc(OCc3cccc(Cl)c3)cc1)CC(=O)N2 (stereo not drawn) | i
CC(=O)N1CCCN(c2ncnc3c2CN(C2CCCNC2)C(=O)CN3C)CC1 (stereo not drawn) | 50.1µM*
COc1ccc(-c2ccnc3nc(C(C)C)nn23)c(F)c1 | i
O=C(CCCc1nc2ccccc2s1)NC1CCCCCCC1 | i
c1ccc(OCCCCN2CCC(c3nc4ccccc4s3)CC2)cc1 | i
Cc1ccc(NC(=O)N2CCc3c(c4cc(F)ccc4n3C)C2)cc1 | 14.1µM*
COc1cc(-c2noc(-c3ccc(S(=O)(=O)NC4CC4)o3)n2)ccc1OC(C)C | i
SMILES | KDM5B inh
Cc1cc(NC(=O)COC(=O)c2nn(C(C)C)c(=O)c3ccccc23)no1 | i
COc1cccc(-c2nc(S(=O)(=O)c3ccc(C)cc3)c(N3CCOCC3)o2)c1 | i
CN1C(=O)C(c2ccccc2)CC12CCN(C(=O)c1ccc(C#N)cc1)CC2 (stereo not drawn) | i
COCCCNC(=O)c1cc2c(=O)[nH]c(-c3ccccc3)cn2n1 | 25.1µM*
CC1(C)C(=O)N(Cc2ccccc2)[C@H]2CN(c3ccnc(N4CCOCC4)c3)C[C@@H]2[S+]1(=O)[O-] | i
CCOc1ccccc1NC(=O)Cn1nc(C(=O)O)c2ccccc2c1=O | i
COCc1ccc2c(c1)c(OC(C)(C)C(=O)NCc1cnccn1)nn2Cc1ccccc1 | i
CC1(C(=O)NCc2cnccn2)CCCc2cnc(NCc3ccccc3)nc21 (stereo not drawn) | i
COC(=O)C(NC(=O)N1CCc2nc3cc(-c4ccccc4)[nH]n3c(=O)c2C1)C(C)C (stereo not drawn) | 25.1µM*
CC(NC(=O)CCc1ncc(-c2c(F)cccc2F)o1)c1ccco1 (stereo not drawn) | i
CC(Cl)C(=O)NC1CCCCC1C (stereo not drawn) | i
Cn1nc(CC(=O)N2CCOCC2)c2ccccc2c1=O | i
COc1cccc(CNC(=O)Nc2cccc(-c3ccc(N4CCOCC4)nn3)c2)c1 | i
C[S+](=O)([O-])c1cccc(NC(=O)Cc2c[nH]c3ncc(-c4cccnc4)cc23)c1 | i
Cc1cc(C(=O)NCCN(C)C)c2ccccc2n1 | i
O=C([C@H]1C[C@H](Oc2ccccc2)CN1C(=O)NCc1ccc(F)cc1)N1CCOCC1 | i
CSc1ccccc1-c1ccc(N2CCN(C)CC2)nn1 | i
CCc1ccc(CN(C(=O)c2cc(=O)c3cc(Cl)ccc3o2)C2CCS(=O)(=O)C2)cc1 (stereo not drawn) | i
CCOC(=O)C1=C(C)N(c2ccc3c(c2)OCO3)C(=O)NC1c1ccccc1 (stereo not drawn) | i
Cc1cc(=O)oc2cc(OC(=O)CCCOc3ccccc3)ccc12 | i
CCC(CC)NC(=O)COc1ccccc1NC(C)=O | i
COc1ccc(NC(=O)NCc2nc(-c3cccc(Cl)c3)oc2C)cc1 | i
COc1cc(NC(=O)N[C@H]2CO[C@H]3[C@@H]2OC[C@@H]3Nc2nccc(-c3cccs3)n2)cc(OC)c1 | i
CN(C)C(=O)c1nc(-c2ccc(Cl)cc2)c2ccccn12 | 8.91µM*
O=C(O)C1CCCN(C(=O)c2cccc(C(F)(F)F)c2)C1 (stereo not drawn) | i
SMILES | KDM5B inh
CN1CC2(CCCN(CC3CC3)C2)c2cc(C(=O)NCCOc3ccccc3)ccc21 (stereo not drawn) | 35.5µM*
COc1ccc(CC(=O)NC2CCN(c3nnc4cccc(C)n34)CC2)cc1 | 28.2µM*
COc1ccc2[nH]c3c(c2c1)CCNC31CCN(C2CCCC2)CC1 | 22.4µM*
Cn1c(C(=O)NC2CCN(Cc3ccccc3)CC2)cc2c1CCN(Cc1ccccc1)C2 | 20µM*
Cc1cc(C(=O)NCCCOC(C)C)c2c(C3CCNC3)noc2n1 (stereo not drawn) | i
O=C(COc1ccc2c(=O)c(-c3ccccc3)coc2c1)NCCC1=CCCCC1 | i
O=C(O)C[C@@H]1CCN(C(=O)Cc2ccccc2)C[C@@H]1CCN1CCC[C@H]1C(=O)O | i
Cn1c(CNC(=O)c2cc[nH]c2C2CCCNC2)nc2ccccc21 (stereo not drawn) | 31.6µM*
CCc1noc(-c2ccn3c(CNC(=O)c4ccc(N(CC)CC)cc4)nnc3c2)n1 | i
CCn1ncc(N2CCCC(CC(=O)NCc3ccccn3)C2)cc1=O (stereo not drawn) | i
O=C(CN1C(=O)S/C(=C\c2ccc(F)cc2)C1=O)Nc1ccc2oc(=O)ccc2c1 | i
C=CCNC(=O)c1ccc(COc2ccc(Cl)cc2)cc1 | i
Cc1cc(N2CCN(C(=O)c3ccco3)CC2)c2ccccc2n1 | i
COC(=O)c1ccc(NC(=O)N2CCn3nnc(CCC(=O)N4CCCC4)c3C2)cc1 | i
O=C(c1nc(-c2ccc(F)cc2)c2cnccn12)N1CCOCC1 | 39.8µM*
COc1ccc(C(=O)N2CCOC(Cc3cccc(C(F)(F)F)c3)C2)o1 (stereo not drawn) | i
O=C(NCCOc1ccccc1)C1CN(Cc2ccccc2)C(=O)N1 (stereo not drawn) | i
CCC(=O)N1CCC2(CC1)CN(c1ccccc1)C2=O | i
COc1ccc(C(=O)NCc2csc(C(C)C)n2)cc1OC1CCN(C(C)=O)CC1 | i
Cc1ccc(-c2noc([C@@H]3Cc4nc[nH]c4CN3Cc3ccc(CO)o3)n2)cc1 | i
NCc1ccccc1-c1cc(C(F)(F)F)ccc1Cl | i
c1ccc2cc(CNCCN3CCCC3)ccc2c1 | i
COc1ccc(C(CC(=O)NCCC(C)C)c2c[nH]c3ccccc23)c(OC)c1 (stereo not drawn) | i

Compound activity: PubChem BioAssay, National Center for Advancing Translational Sciences (NCATS)
